Screens as filed in PubChem BioAssay.
Shown are actives, neighbours in structure and some others; about 4.8% of the full set was active somewhere.
AI-2 QS modul: modulates the Vibrio harveyi AI-2 quorum sensing system | Vibrio harveyi JMH597 AI-2 luminescence/OD600 ratio, 9 h; stronger effect = lower value; strain lacks LuxN and CqsS sensors; 0 = neutral-control median | activity change, % at 7.5 µM | 0.4% of 300,000 active | AID 2094; in the data active = activity change below about -75%, passing the limit was not always enough; inconclusive = no clear call, values can overlap the other calls;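 note: luminescence divided by OD600 gain over 9 h not by final OD600 alone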
HIF activator: HIF pathway transcriptional activation. U2OS HRE-luciferase reporter, luminescence; normalized: DMSO 0%, desferrioxamine 100%. activation, % at 7.5 µM (by protocol). 0.32% of 300,000 active;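 active = mean activation of at least 10% of the iron chelator positive control signal, with at least half of replicates also reaching 10%; inconclusive = mean and replicate majority disagree about reaching 10%; inactive = mean and most replicates under 10%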
ALR H2O2 inh: human ALR oxidase inhibition via reduced H2O2 | 3.8% of 290,000 active | P55789 | purified ALR, DTT oxidation, H2O2 HRP-luminol luminescence | inhibition, % (test concentration not listed);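 active = mean replicate inhibition above about 79%, with every replicate also reaching it, limit read from the data; inconclusive = only one of the two criteria met; inactive = mean below limit and not every replicate reaching it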
Target sequence (P55789 whole entry, looked up): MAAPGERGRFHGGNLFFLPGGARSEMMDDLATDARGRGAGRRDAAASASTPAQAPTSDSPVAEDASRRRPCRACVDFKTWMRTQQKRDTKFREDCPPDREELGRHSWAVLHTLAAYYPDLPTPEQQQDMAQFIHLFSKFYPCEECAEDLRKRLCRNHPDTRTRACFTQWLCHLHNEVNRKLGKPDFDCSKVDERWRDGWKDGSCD
Mot1-301 SUMO: blocks SUMOylation pathway, rescuing yeast Mot1-301 growth | S. cerevisiae Mot1-301 growth rescue, ATP luminescence, 38.5C; percent above DMSO median, 100 means doubled | growth rescue, % at 18.8 µM | 1% of 320,000 active | AID 2716;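 active = every valid replicate shows activation above 250% relative to neutral control wells; inactive = the rest, any valid replicate at or below 250%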
Large screens that a line does not name were inactive.

Cc1ccccc1S(=O)(=O)NNC(=O)C(=O)NNc1ccccn1	ALR H2O2 inh 99
COC(=O)c1ccn(CC(=O)NC2CCCCC2)n1	ALR H2O2 inh 94
Cc1cccc(NC(=O)CN(C2=NC3CS(=O)(=O)CC3S2)c2ccccc2F)c1 (stereo unspecified)	ALR H2O2 inh 98.6
COCc1nnc(NC(=O)c2ccc(S(=O)(=O)N3CCCc4ccccc43)cc2)o1	ALR H2O2 inh 86
Cc1nc(NS(=O)(=O)c2ccccc2C)c2c3c(sc2n1)CCC3	ALR H2O2 inh 97
Nc1nnc(SCC(=O)Nc2cccc(S(N)(=O)=O)c2)s1	none
O=C(C[n+]1ccccc1)N/N=C/c1ccc(Cl)c(Cl)c1	none
CN(C)c1ccc(C2CC(=O)OC3=C2C(=O)CC(C)(C)C3)cc1 (stereo unspecified)	ALR H2O2 inh 99
Cc1ccc(-c2csc(NC(=O)c3ccc(C)o3)n2)cc1	none
CCc1ccc(C(C)(O)C(CN2CCOCC2)c2ccccc2)cc1 (stereo unspecified)	none
COc1ccc(NC(=O)CSc2cn[nH]n2)c(OC)c1	none
COc1cccc(N2CCN(c3c4c(nc5ncnn35)CCC4)CC2)c1	ALR H2O2 inh 98
Cc1csc(=O)n1CC(=O)OCC(=O)c1ccc(Br)cc1	none
CC1(C)CC(=O)C2=C(C1)Nc1ccccc1NC2c1ccc2c(c1)OCO2 (stereo unspecified)	ALR H2O2 inh 99
CC(C)(C)C(=O)N1CCc2cc(-c3csc(N)n3)ccc21	ALR H2O2 inh 99.1
COCCN(C(=O)COC(=O)c1ccc(C=O)cc1)c1c(N)n(Cc2ccccc2)c(=O)[nH]c1=O	none
C=CC[C@H](CC(=O)N(CCO)Cc1ccccc1)C(=O)N[C@H](COC(=O)[C@@H](CC=C)Cc1ccc(F)cc1)Cc1ccccc1	none (no result: AI-2 QS modul, HIF activator)
CCOc1ccc(N(C)c2ccc(/C=C3/SC(=S)NC3=O)cc2)cc1	none
COc1cccc(C(=O)C2CN(c3ccccc3)CC2c2ccc(Cl)cc2)c1 (stereo unspecified)	ALR H2O2 inh 97
Cc1ccc(C(=O)NC(=C(Cl)Cl)S(=O)(=O)c2ccc(C)cc2)cc1	ALR H2O2 inh 99
Cn1cc(S(=O)(=O)N2CCOCC2)cc1C(=O)NCc1ccc(Cl)cc1	none
Cc1cccc(CC(C)NC(=O)CCc2nnc(-c3ccccc3)o2)n1 (stereo unspecified)	none (no result: ALR H2O2 inh)
C/C(=N\Nc1nc2ccccc2[nH]1)c1cc2ccccc2o1	ALR H2O2 inh inconclusive
Cc1ccc(S(=O)(=O)N2CCCC2CNC(=O)c2ccc(F)c(F)c2)cc1 (stereo unspecified)	none
COc1ccccc1CNC(=O)[C@H](NC(=O)C1CCN(C(=O)[C@@H](N)CCSC)CC1)C(C)C	none
COC(=O)c1ccc(OCCOc2ccccc2)cc1	AI-2 QS modul -76
COc1ccc(/C=C/C(=O)NC(=S)NNC(=O)c2ccco2)cc1OC	ALR H2O2 inh 85 (no result: Mot1-301 SUMO)
CCC1CCCCN1CCCNC(=O)c1cc2c(=O)oc3ccc(C)cc3c2s1 (stereo unspecified)	none
Cc1ccc(CNc2ccccc2C(=O)O)s1	none
O=C(CSc1nc2ccccc2[nH]1)NCc1ccco1	none
NC1=C(Br)C(=O)c2ccccc2C1=O	AI-2 QS modul -90
CC1Cc2nc(SCC(=O)Nc3ccc4c(c3)OCCO4)n(C)c(=O)c2S1 (stereo unspecified)	ALR H2O2 inh 94
O=C1c2c(O)ccc(O)c2C(=O)c2c(NCCNCCO)ccc(NCCNCCO)c21	ALR H2O2 inh 100 (no result: AI-2 QS modul, HIF activator)
Cc1ccc(OCC(=O)NCCNC(=O)c2ccco2)cc1	Mot1-301 SUMO 348
N#C/C(=C\c1ccccc1)C(=O)NNS(=O)(=O)c1ccc(Br)cc1	none (no result: AI-2 QS modul, HIF activator, ALR H2O2 inh)
CN1CCN(c2nc3c(c(=O)n(C)c(=O)n3C)n2Cc2ccc(Cl)cc2)CC1	Mot1-301 SUMO 289
Nc1ccccc1Nc1ccccc1	ALR H2O2 inh inconclusive
COc1ccc(/C=C(\C#N)C(=O)NCC2CCCO2)cc1OC (stereo unspecified)	none
C/C(CC(=O)Nc1ccc(N(C)C)cc1)=N\NC(=O)c1ccc([N+](=O)[O-])cc1	ALR H2O2 inh 95
COCCn1c(SCC(=O)Nc2ccccc2OC)nc2ccccc2c1=O	none
Cc1cc2c(SCC(=O)NC3CCCC3)ncnc2s1	none
O=C(CSc1nnc(CNC(=O)c2ccc(F)cc2)o1)Nc1ccc2c(c1)OCCO2	none
CC(=O)N1CCN(c2ccc(NCc3ccccc3)cc2)CC1	ALR H2O2 inh 99
CC(O)CSc1nc2c(c(=O)[nH]c(=O)n2C)n1Cc1ccccc1Cl (stereo unspecified)	none
Cc1ccc2nc(NC(=O)CSc3nc4c(c(=O)n3C)SC(C)C4)sc2c1 (stereo unspecified)	ALR H2O2 inh 99
CCCCN(C)CCNC(=O)CN1C(=O)CSc2ccc(S(=O)(=O)N3CCCC3)cc21	none
COCCNC(=O)/C(C#N)=C/c1ccc(OC(=O)c2cccs2)c(OC)c1	none (no result: ALR H2O2 inh, Mot1-301 SUMO)
Cc1cc(N2CCN(c3ccccc3)CC2)n2ncnc2n1	ALR H2O2 inh 98
COc1cccc(CNC(=O)Cn2c(=O)c3cccn3c3ccccc32)c1	none
COC(=O)CSC1=C(C#N)C(c2ccc3c(c2)OCO3)C2=C(CCCC2=O)N1 (stereo unspecified)	ALR H2O2 inh 99
CC(C)[C@H](NC(=O)N1CC(=O)Nc2ccccc21)C(=O)Nc1nccs1	ALR H2O2 inh 91
COC(=O)Cn1c(CN2CCN(C(=O)c3ccco3)CC2)nc2c1c(=O)n(C)c(=O)n2C	none
Cc1[nH]c(C)c(C(=O)/C=C/c2ccc([N+](=O)[O-])cc2)c1C	none
CNC(=S)NNC(=O)c1cc(-c2cccnc2)nc2ccccc12	none
CCCCC1CCc2[nH]nc(C(=O)O)c2C1 (stereo unspecified)	none (no result: AI-2 QS modul, HIF activator)
O=C(NCCc1ccccc1)c1c(F)cccc1F	none
Oc1ccc(O)c(-c2cnns2)c1	ALR H2O2 inh 99
CS(=O)(=O)n1nc(OC(=O)c2cccs2)cc1N	ALR H2O2 inh 89
COC(=O)c1ccc2c(=O)n(CCN3CCOCC3)c(SCC(=O)Nc3ccc(C)cc3)nc2c1	ALR H2O2 inh 99 (no result: Mot1-301 SUMO)
Cc1ccc(C(CNS(=O)(=O)c2ccc(Cl)cc2)N2CCN(C)CC2)cc1 (stereo unspecified)	none (no result: ALR H2O2 inh)
COc1ccc(S(=O)(=O)N2CCCC(N(C)CCc3ccccc3)C2)cc1OC (stereo unspecified)	none
COc1ccccc1NC(=O)Nc1nc(CC(=O)N2CCN(c3ccccc3F)CC2)cs1	none
CCSC1=NCCN1C(=O)Cc1ccc(-c2ccccc2)cc1	none
Cc1ccc(S(=O)(=O)/N=C(\CCl)N2CCOCC2)cc1	ALR H2O2 inh 97
CC1CN(C(=O)N2c3ccccc3Sc3ccccc32)CC(C)O1 (stereo unspecified)	ALR H2O2 inh 98.9
O=C(CSc1nc(Cc2ccccc2)nc2ccccc12)c1ccc2c(c1)OCCO2	ALR H2O2 inh 99
CCCCN(C)C(=O)CCC(=O)Nc1ccc2nc(N3CCOCC3)cc(C)c2c1	none
CCN(CC)c1ccc(NC(=O)COC(=O)COc2ccccc2[N+](=O)[O-])cc1	ALR H2O2 inh 99.4
CN(CC(=O)NCCc1ccccc1)S(=O)(=O)c1ccc(Br)s1	none
CCN(CC)S(=O)(=O)c1cccc(NC(=O)CSc2nnc(N)s2)c1	ALR H2O2 inh 99
CCCS(=O)(=O)c1nc(S(=O)(=O)c2ccc(C)cc2)c(N2CCC3(CC2)OCCO3)s1	none
COC(=O)C1=Cc2cc(OC)cc([N+](=O)[O-])c2OC1N1CCOCC1 (stereo unspecified)	none
